45 compounds from article PMC4552634, “A New Set of Chemical Starting Points with Plasmodium falciparum Transmission-Blocking Potential for Antimalarial Drug Discovery” (PLoS ONE, 2015) can be followed below.

The campaign covered roughly 13,000 compounds. About 3,200 (25%) showed an effect of 50% or more. Some of the results follow.

This test relates to P. falciparum stage V gametocytes. More on the design: BacTiter-Glo ATP luminescence viability of purified stage V gametocytes in 384-well plates, per cent inhibition versus DMSO. Conditions: 48 h, 5 µM; inhibitor.
For `C[C@@H]([C@@H](CCCc1ccc(Cl)cc1)C(=O)N[C@H](C(=O)Nc1cccnc1)C(C)(C)C)N(O)C=O` [TCMDC-138383], the % Inhibition (as a rule, the relative decrease from the control value, in per cent) is listed as -4.065%.

On to `CN1CCCC(CN2CCN(Cc3ccc(-c4ccc(-c5nc6ccccc6[nH]5)cc4)cc3)CC2)C1.O=C(O)C(F)(F)F` (stereo not drawn) [TCMDC-133903], for which the “% Inhibition” value was 95.28%.

As for `Nc1cccc(CNCc2ccc(-c3ccc(-c4nc5ccccc5[nH]4)s3)cc2)c1` [TCMDC-132927], the “% Inhibition” value worked out at -10.94%.

As to `Cc1cc(N2CCCC2)nc(Nc2ccc(NC(=O)c3ccc(Br)o3)cc2)n1` [TCMDC-124708], the “% Inhibition” value was -0.4475%.

For the compound `CC[C@H]1CN2CC[C@H]1C[C@H]2[C@H](OC(=O)c1ccccc1)c1cc(C#N)nc2ccc(OC)cc12` [TCMDC-138208], the “% Inhibition” value was 28.19%.

As for `CCOC(=O)CN(c1ccc(Br)cc1OCCOc1cc(Br)ccc1N(CC(=O)OCC)C(C)C(=O)OCC)C(C)C(=O)OCC` (stereo not drawn) [TCMDC-132003], the “% Inhibition” value is given as 102%.

Turning to `COc1ccc2nc(-c3ccccc3)cc(NN=Cc3ccc([N+](=O)[O-])o3)c2c1` [TCMDC-142040], the “% Inhibition” value was -17.37%.

Take `CCn1c(-c2nonc2N)nc2c(-c3cccc(NC(=O)Nc4ccc(C(F)(F)F)cc4)c3)ncc(OCCCN)c21` [TCMDC-136179]: the “% Inhibition” value is 115.3%.

For the compound `CCCN(CCC)CCCNc1ccc(C(=O)Nc2ccc(C(C)C)cc2)cc1[N+](=O)[O-]` [TCMDC-125688], the “% Inhibition” value is 90.5%.

Take `COc1ccc(N(c2nc(-c3cc(Cl)ccc3Cl)cs2)C2CCNC2)cc1` (stereo not drawn) [TCMDC-136655]: the “% Inhibition” value worked out at 0.8137%.

With `CN(CCCN(C)c1cc(NC(=O)c2cccc(F)c2)ccn1)Cc1cccc(O)c1` [TCMDC-134952], the “% Inhibition” value stood at -21.83%.

Regarding `CCCCCCCN(Cc1ccc(OC(C)(C)C(=O)OCC)cc1)C(=O)Nc1ccccc1OCC` [TCMDC-137534], the “% Inhibition” value came to 46.34%.

On to `Cc1cc(N/N=C/c2ccccc2[N+](=O)[O-])c2ccccc2n1` [TCMDC-123978], for which the “% Inhibition” value was found to be -75.07%.

Regarding `CN1CCC(NCc2cccc(-c3ccc(S(=O)(=O)NCCc4ccccn4)cc3)c2)CC1` [TCMDC-132214], the “% Inhibition” value is listed as 81.33%.

With `O=C(Nc1ccc2c(c1)CCC2)c1cccc(N2CCN(c3ccncc3)CC2)c1` [TCMDC-135125], the “% Inhibition” value is on record as 2.245%.

In the case of `Cc1[nH]c(-c2ccc(F)cc2)cc1C(=O)NC1CCN(Cc2ccccc2)CC1` [TCMDC-124396], the “% Inhibition” value turned out to be 76.63%.

Turning to `CS(=O)(=O)CCOCc1ccc(-c2ccc3ncnc(Nc4ccc(OCc5cccc(F)c5)c(Cl)c4)c3c2)o1` [TCMDC-138529], the “% Inhibition” value is on record as -28.77%.

On to `COc1cccc(-c2csc(C(=O)NCC3CCN(Cc4ccc(C(C)(C)C)cc4)C3)c2)c1` (stereo not drawn) [TCMDC-134447], for which the “% Inhibition” value turned out to be 100.1%.

Take `CCOc1c(C)cc(C(F)(F)F)cc1CNCCCNc1cc(=O)c2ccccc2[nH]1` [TCMDC-141046]: the “% Inhibition” value came to -34.36%.

For `CC(C)(C)Nc1nc(Nc2cccc([N+](=O)[O-])c2)nc(-n2ccnc2)n1` [TCMDC-123695], the “% Inhibition” value is recorded as -24.43%.

Take `CN(CCCCNC(=O)c1cc2ccccc2[nH]1)C1CC2(CCN(C(=O)OC(C)(C)C)CC2)c2ccccc21` (stereo not drawn) [TCMDC-132884]: the “% Inhibition” value was 36.87%.

For the compound `COc1ccccc1NC(=O)Nc1ccc(-c2cccc(-c3nc4ccccc4[nH]3)c2)cc1` [TCMDC-133206], the “% Inhibition” value is recorded as 15.44%.

With `O=C1C(=Cc2cc(Cc3ccccc3)ccc2O)SC(=S)N1Cc1ccccc1` [TCMDC-124107], the “% Inhibition” value was 17.72%.

Turning to `CCOc1cccc(C(=O)Nc2cccc(CN3CCCN(Cc4ccc(O)cc4)CC3)c2)c1` [TCMDC-141862], the “% Inhibition” value turned out to be 17.88%.

Regarding `CN(C)S(=O)(=O)c1ccc(C(=O)N(c2nc(-c3ccccc3)cs2)C2CCCCC2)cc1` [TCMDC-123561], the “% Inhibition” value is given as -34.43%.

Take `N#CCCN1CCN(Cc2cccc(-c3ccc(-c4nc5ccccc5[nH]4)s3)c2)CC1.O=C(O)C(F)(F)F` [TCMDC-133871]: the “% Inhibition” value came out at -9.564%.

Regarding `CCCS(=O)(=O)N1CCC(CO)(Cc2ccccc2C(F)(F)F)CC1` [TCMDC-124652], the “% Inhibition” value is 66.01%.

With `COc1ccc(-n2nc(C(=O)NCc3ccccc3OC)c3ccccc3c2=O)cc1` [TCMDC-125443], the “% Inhibition” value was -5.134%.

`Cc1cccc(-c2nc(Nc3ccncc3)c3cc(N(C)C)ccc3n2)n1` [TCMDC-135308]: the “% Inhibition” value was 101.1%.

With `Cc1cc(Nc2ccccc2)nc(NCCOc2ccccc2)n1` [TCMDC-137574], the “% Inhibition” value is 48.49%.

`Cc1cccc2[nH]c(-c3ccc(-c4ccc(NC(=O)Nc5ccc(Cl)c(Cl)c5)cc4)cc3)nc12` [TCMDC-133281]: the “% Inhibition” value was -29.93%.

In the case of `COc1ccc2nccc([C@@H](O)CN3CCC(NC(=O)/C=C/c4cc([N+](=O)[O-])ccc4OC)CC3)c2c1` [TCMDC-141044], the “% Inhibition” value is listed as -26.66%.

For the compound `O=c1cc(NCCC(CNCc2ccc(Br)o2)NCc2cc(Br)cc(Br)c2)[nH]c2ccccc12` (stereo not drawn) [TCMDC-140348], the “% Inhibition” value is 17.71%.

For `CCN(CCNS(C)(=O)=O)c1ccc(N)c(C)c1` [TCMDC-125836], the “% Inhibition” value came out at 123.9%.

Take `CCN(CC)c1cc(C)c2cc(NC(=O)c3cc(=O)c4ccccc4o3)ccc2n1` [TCMDC-123592]: the “% Inhibition” value came to 0.01985%.

Regarding `CNC(=O)c1ccc(/C=C/C(=O)N2CCc3ccc(-c4ccccc4)cc3C2c2cccc(C(F)(F)F)c2)cc1` (stereo not drawn) [TCMDC-138253], the “% Inhibition” value is -22.09%.

In the case of `CNS(=O)(=O)CCNCc1ccc(-c2ccc3ncnc(Nc4ccc(OCc5ccccc5)cc4)c3c2)o1` [TCMDC-138102], the “% Inhibition” value was -59.33%.

`Nc1ncc(-c2ccsc2)cc1-c1nc2ccccc2[nH]1` [TCMDC-133557]: the “% Inhibition” value is on record as 13.31%.

Take `COc1ccc(C2CCN(CCCCNC(=O)c3ccc(NC(=O)c4ccc(Cl)cc4)cc3)CC2)c(C)c1` [TCMDC-138359]: the “% Inhibition” value was -1.308%.

As to `O=C(NC1CC1c1ccccc1)N(CCCn1ccnc1)Cc1csc(-c2ccc(CNCc3ccccc3)cc2)n1` (stereo not drawn) [TCMDC-141644], the “% Inhibition” value is 86.73%.

As for `CC(C)c1ccc(C(NC(=O)C2CCCCC2)c2ccc3cccnc3c2O)cc1` (stereo not drawn) [TCMDC-125560], the “% Inhibition” value is on record as 15.44%.

Turning to `COc1cc2c(cc1S(=O)(=O)c1ccc(NC(=O)Nc3ccc(F)cc3)cc1)CCN(C)CC2` [TCMDC-141793], the “% Inhibition” value is given as 32.2%.

Take `CCOC(=O)N1CCN(C(=O)Nc2ccc(Cl)cc2)CC1` [TCMDC-125820]: the “% Inhibition” value is listed as -28.23%.

For the compound `O=C(NCCCCN1CCC(c2nc3ccccc3s2)CC1)c1cc2ccccc2[nH]1` [TCMDC-132779], the “% Inhibition” value was 6.014%.

On to `COc1cc(C(=O)N2N=C(c3c(-c4ccccc4)c4cc(Br)ccc4[nH]c3=O)CC2c2cccc([N+](=O)[O-])c2)cc(OC)c1OC` (stereo not drawn) [TCMDC-124218], for which the “% Inhibition” value was 43.01%.
